Compound activity (PubChem)
Sampled rows, rich in hits. Any-hit rate of the full collection: about 7.5%.
KinaseGlo FLuc – blocks Kinase-Glo luciferase, a counter-screen artifact; Kinase-Glo luciferase, ATP luminescence, 8 min; Potency, µM (highest dose often 38.3 µM), for the others: top-dose activity change, negative = inhibition, hits mostly inhibitors; 200,000 tested, 0.28% active; note: % is set by controls: 0 for no effect and ±100 for the full control effect; nearly all actives have a fitted effect of over 60% in size
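Recombinant Kinase-Glo luciferase, 10 uM ATP (linear range), luciferin; imidazole pH 7.2 / KCl / MgCl2 / Tween / BSA buffer; 8 min RT; luminescence.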
SMN2 splice enh – enhancers of SMN2 splice variant expression; HEK293 SMN2-luciferase splicing reporter, luminescence, 30-36 h; Potency, µM (titrated, usually from 46.1 µM), inactives show at the top dose activity change, positive = activation, hits mostly activators; 210,000 tested, 2.8% active; AID 1458; note: % of control where 0% means no effect; nearly all actives have a fitted effect of over 55% in size
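HEK293 cells carry an SMN2 minigene-luciferase reporter in which exon 7 inclusion puts luciferase in frame. Cells were seeded at 2000 cells/well, attached for 10-12 hours, then exposed to compounds for 30-36 hours at 37C before ONE-Glo luminescence.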
ELG1 genotoxic – induces genotoxicity in HEK293T cells with luciferase-tagged ELG1; HEK293T ELG1-luciferase reporter, luminescence, 16 h; Potency, µM (doses to about 46 µM), without a hit: at the highest dose activity change, positive = activation, actives largely listed as activators; 330,000 tested, 1.3% active; AID 504466; note: % of control where 0% means no effect; nearly all actives have a fitted effect of over 60% in size
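ELG1-luciferase HEK293T cells, 2,000/well; compound pinned in; 16 hr, 37 °C, 5% CO2; ONE-Glo, 30 min RT; luminescence on CCD imager.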
Rab9 promoter act – Rab9 promoter activation | Huh7 Rab9 promoter-luciferase reporter, luminescence, 24 h | Potency, µM (highest dose often 9.22 µM), inactives show top-dose activation, negative = inhibition, most hits filed as activators | 320,000 tested, 2.8% active; note: % of control where 0% means no effect; nearly all actives have a fitted effect of over 60% in size
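Huh7 cells stably carrying Rab9 promoter–luciferase reporter, plated 1500 cells/well, compound added after 2 h and incubated 24 h at 37 °C; luciferase luminescence then read after 10 min with detection reagent.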
FLuc counter – inhibits or activates purified firefly luciferase, miR-21 counter-screen. 360,000 tested, 6.9% active. P08659. purified FLuc, Km substrates, luminescence inhibition. Potency, µM (series often up to 57.5 µM), for the others: at the highest dose activity change, negative = inhibition, hits mostly inhibitors;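 note: plate controls were vehicle for no effect and reference inhibitor for full effect; nearly all actives have a fitted effect of over 55% in size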
Target sequence (P08659 whole entry, looked up): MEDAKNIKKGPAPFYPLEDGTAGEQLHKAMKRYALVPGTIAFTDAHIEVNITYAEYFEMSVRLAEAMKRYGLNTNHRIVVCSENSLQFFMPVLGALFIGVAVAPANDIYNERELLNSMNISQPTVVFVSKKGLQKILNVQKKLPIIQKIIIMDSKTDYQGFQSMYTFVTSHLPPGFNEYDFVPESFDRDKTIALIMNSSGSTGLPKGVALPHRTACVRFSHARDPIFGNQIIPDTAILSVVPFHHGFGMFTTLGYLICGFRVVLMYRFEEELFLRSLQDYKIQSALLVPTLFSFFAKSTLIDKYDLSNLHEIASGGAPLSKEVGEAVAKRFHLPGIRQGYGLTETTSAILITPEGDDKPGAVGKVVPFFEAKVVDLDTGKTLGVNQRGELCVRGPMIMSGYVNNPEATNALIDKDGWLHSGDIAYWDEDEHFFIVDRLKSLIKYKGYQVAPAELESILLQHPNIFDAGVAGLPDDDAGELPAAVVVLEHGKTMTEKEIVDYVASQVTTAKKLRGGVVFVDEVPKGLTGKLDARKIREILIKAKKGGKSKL
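Purified P. pyralis luciferase (10nM final) with 10uM D-luciferin and 10uM ATP (Km levels) in 50mM Tris acetate pH 7.5, 10mM Mg acetate, 0.01% Tween-20, 0.05% BSA; qHTS 6-point titration, ~60 µM downward; luminescence read.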
NPC1 prom act – activates the NPC1 promoter; Huh7 NPC1 promoter luciferase reporter, 24 h; Potency, µM (highest dose often 9.22 µM), without a hit: at the top dose activation, usual class: activators; 320,000 tested, 2.4% active; AID 485313; note: % of control where 0% means no effect; nearly all actives have a fitted effect of over 60% in size
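Stably transfected Huh7 (NPC1 promoter→luciferase), 1500 cells/well in Opti-MEM + 10% FBS, 2 h settle, then compound 24 h at 37 °C. Luminescence after 10 min with Amplite reagent.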
* marks the source's active call; other numbers are inactive results; u = inconclusive; x = no result shown; [ ] = dose if it differs, or a comment. Calls come from the whole dose curve; as a rule, active = well fitted curve in the direction sought with a large enough effect; inconclusive = small, poorly fitted or top-dose-only effect, or another doubt; inactive = no such curve, though single readings can be large; an effect the other way counts as inactive or inconclusive. Potency is the fitted concentration of half-maximal effect.

SMILES	KinaseGlo FLuc	SMN2 splice enh	ELG1 genotoxic	Rab9 promoter act	FLuc counter	NPC1 prom act
O=C(NCc1ccccc1)Nc1cccn(Cc2cccc(F)c2)c1=O	3.5%	-26.9%	0.7%	0.0%	u	-2.7%
COc1ccc(OCC(O)CNS(=O)(=O)c2cccc(Cl)c2)cc1 (stereo not given)	x	x	-7.5%	-2.9%	4.8%	-5.5%
N#Cc1c(NC(=O)CSc2nnnn2C2CCCCC2)sc2c1CCCC2	x	x	-0.4%	-2.3%	1.8%	7.5%
CCc1cc(C(=O)N(CC)CC(=O)Nc2ccc(OC)cc2)sc1C	x	x	-3.6%	1.1%	-3.1%	0.0%
Cc1cc2nc(-c3ccc(SCC(=O)N4CCOCC4)nc3)[nH]c2cc1C	u	u	2.0%	3.55µM*	0.675µM*	u
COc1ccc(CCNC(=O)c2cc3ccccc3oc2=O)cc1	x	x	5.9%	-1.6%	u	1.4%
COc1ccc(Cl)cc1S(=O)(=O)Nc1cccc(-c2ccc(N3CCOCC3)nn2)c1	x	x	x	x	19µM*	x
O=C(O)CSCC(=O)Nc1ccc(C2CCCCC2)cc1	3.8%	-24.6%	x	x	12µM*	x
COc1cc(SC)ccc1C(=O)NCCOc1c(C)cc(C)cc1C	x	x	-2.6%	-15.1%	3.3%	0.6%
Cc1ccc(-c2cnc(SCC(=O)N3CCCc4ccccc43)n2C)cc1	-6.1%	-9.3%	-0.2%	-5.2%	19µM*	-4.3%
N=C1SC(c2ccccc2)C(=O)N1c1ncc(Cc2ccccc2Cl)s1 (stereo not given)	4.5%	3.7%	-1.6%	0.1%	0.2%	-3.8%
Cc1ccc(NC(=S)N2CCCCC2CO)cc1C (stereo not given)	0.4%	x	9.3%	u	u	13.3%
O=C(c1ccc([N+](=O)[O-])cc1)N1CCN(Cc2ccccc2[N+](=O)[O-])CC1	0.2%	u	-9.8%	-2.0%	u	-3.1%
CC(=O)Nc1cccc(NC(=O)c2cccc3cccnc23)c1	x	x	-3.8%	22.7%	13.5µM*	-0.7%
O=C(Nc1ccc(/C=C/c2nc3ccccc3o2)cc1)c1cccc(C(F)(F)F)c1	x	x	u	u	u	28.3%
Cc1ccc(Cn2c(Sc3ncccn3)nc3c2c(=O)[nH]c(=O)n3C)cc1	-2.6%	5.2%	-9.7%	-2.4%	3.9%	1.1%
CC(C)c1c(C(=O)N/N=C/c2cccs2)nnn1-c1nonc1N	x	x	0.1%	3.0%	16.9µM*	8.5%
O=C1c2nc3cc(-c4ccccc4)[nH]n3c(=O)c2CN1Cc1ccccc1	x	x	0.2%	-3.3%	-9.1%	-1.6%
Cc1ccc(-c2cc(C(=O)N/N=C\c3cnn(C)c3C)c3ccccc3n2)cc1C	-11.2%	1.4%	u	24.7%	0.675µM*	11.6%
COc1ccc(CC(=O)Nc2nc(C)cs2)cc1	2.0%	5.4%	4.7%	7.0%	-7.9%	5.8%
COC(=O)c1ccccc1NC(=O)COc1ccc2c(c1)OCO2	x	x	4.1%	u	-12.2%	15.8%
Cc1nc(-c2ccc(NC(=O)Cc3ccccc3)cc2)cs1	x	x	8.2%	u	8.49µM*	u
Oc1csc(Cc2nc(-c3ccccc3F)cs2)n1	-11.7%	u	-4.0%	5.01µM*	-18.4%	u
Fc1cccc(/C=N/Nc2nc3ccccc3[nH]2)c1	-4.0%	u	u	3.16µM*	8.49µM*	u
O=[N+]([O-])c1cccnc1N/N=C/c1ccccc1O	2µM*	-51.4%	u	u	u	-4.4%
SMILES	KinaseGlo FLuc	SMN2 splice enh	ELG1 genotoxic	Rab9 promoter act	FLuc counter	NPC1 prom act
COc1cc2c(C#N)c(N3CCc4ccccc4C3)nc(N)c2c(N)n1	0.2%	27.3%	13.3%	0.0%	21.3µM*	9.8%
COc1ccccc1C(=O)N/C(=C\c1cn(C)c2ccccc12)C(=O)NCCCN1CCOCC1	x	x	4.3%	-3.6%	-19.1%	-4.3%
CSc1cccc(NC(=O)CN2C(=O)COc3ccc(Cl)cc32)c1	x	-24.9%	x	x	-4.0%	x
Cc1ccc(OCC(=O)NNC(=S)NC(=O)C2CC2)c(C)c1	x	x	8.3%	-8.0%	13.5µM*	-4.9%
COc1ccc(-c2nc(C(=O)O)cs2)cc1OC	1.1%	-9.8%	7.2%	14.7%	u	11.9%
Oc1ccc(/C=N/Nc2nn3cnnc3c3ccccc23)cc1	x	x	1.1%	2.2%	9.53µM*	u
CCCOc1ccccc1Cn1c(=O)oc2ccccc21	x	x	-0.4%	4.7%	-11.8%	-1.4%
CCc1nc(SCC(=O)N2CCN(C(=O)c3ccco3)CC2)c2c3c(sc2n1)CCCC3	7.7%	-28.6%	-24.7%	3.3%	16.9µM*	3.2%
CCc1ccc(-n2nc(C)c3c(C)cc(=O)n(CC(=O)N4CCCc5ccccc54)c32)cc1	x	x	x	x	-2.1%	x
COC(=O)c1cc2oc3ccccc3c2n1CC(=O)Nc1cccc(SC)c1	x	-7.9%	x	x	-7.4%	x
Cc1cccc(Nc2nc(N)nc(CSc3nccn3C)n2)c1	2.2%	u	u	5.01µM*	u	u
Cc1cccc(NC(=O)C2C3C=CC(O3)C2C(=O)O)c1 (stereo not given)	x	x	-6.5%	0.7%	-2.0%	-0.7%
O=C(CN1CCN(C(=O)c2c(F)cccc2F)CC1)Nc1ccccc1C(F)(F)F	x	x	-7.3%	9.0%	1.5%	0.4%
O=C(Nc1ncc(Cc2ccccc2)s1)C1CCCO1 (stereo not given)	-2.8%	5.01µM*	u	2.24µM*	4.26µM*	1.12µM*
O=C(Nc1ccc(Cl)cc1C(=O)Nc1ccncc1)c1ccco1	-4.4%	31.6µM*	-12.1%	7.7%	-17.5%	2.1%
FCCCOc1ccc(-c2nccc(-c3ccc(F)cc3)n2)cc1	0.8%	4.8%	1.4%	1.2%	23.9µM*	-1.3%
Nc1nc(CN2CCN(c3ccccc3F)CC2)nc(N2CCCc3ccccc32)n1	5.5%	-52.5%	-6.1%	1.1%	-3.6%	-1.3%
COc1ccc(-c2csc(NC(=O)c3ccccc3F)n2)cc1	x	x	8.0%	4.5%	u	0.7%
Cc1cc(NC(=O)NCc2ccccc2)c(=O)n(Cc2ccc(F)cc2)c1	x	x	3.0%	4.7%	1.69µM*	-2.9%
Cc1ccc(NC(=O)c2ccc(Br)o2)cc1S(=O)(=O)N(C)C	-2.2%	u	4.3%	u	13.5µM*	u
CC(=O)Nc1ccc(OCc2cnc(Cl)s2)cc1	0.6%	11.8%	9.5%	24.0%	-14.4%	13.0%
COc1ccc(Cc2nc3ccc(C(=O)NCCCSC)cc3o2)cc1OC	x	x	17.5%	u	16.9µM*	u
CN(C)c1ccc(/C=C2\CCC/C(=C\c3ccccc3)C2=O)cc1	-1.9%	17.8%	u	23.5%	12µM*	27.8%
